Sampled rows, rich in hits. Any-hit rate of the full collection: about 15%.
RORgamma inh – blocks mouse ROR gamma transcriptional activity; AID 2551; Potency, µM (titrated, usually from 53.6 µM), for the others: at the highest dose activity change, negative = inhibition, usual class: inhibitors; actives 5.4% (n = 310,000); Drosophila S2 Gal4-RORgamma UAS-luciferase reporter, 20 h; note: nearly all actives have a fitted effect of over 60% in size
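A Gal4/UAS one-hybrid system in insect cells: metallothionein-promoter Gal4–ROR gamma fusion plus Photinus luciferase reporter. Copper sulfate 700 uM final, 20 hr ambient incubation, luminescent detection after 10 min with reagent.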
VP16 counter – Gal4-VP16 reporter inhibition counter-screen | Potency, µM (titrated, usually from 53.6 µM), without a hit: at the highest dose activity, negative = inhibition, hits mostly inhibitors | AID 2546 | actives 3.5% (n = 310,000) | Drosophila S2 Gal4-VP16 UAS-luciferase, luminescence, 20 h;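 note: Gal4-VP16 expression switched on by copper sulfate through the metallothionein promoter; nearly all actives have a fitted effect of over 50% in size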
ELG1 repair inh – inhibitors of ELG1-dependent DNA repair in HEK293T cells; HEK293T ELG1-luciferase reporter, luminescence, 16 h; DNA damage induced by 5-fluorouridine; Potency, µM (top dose mostly 46.1 µM), inactives show at the top dose activity change, negative = inhibition, actives largely listed as inhibitors; actives 2.3% (n = 330,000); note: nearly all actives have a fitted effect of over 55% in size
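DMSO vehicle served as the neutral condition. Each well held 2,000 cells given 5-fluorouridine plus compound; after 16 hr at 37 °C/5% CO2, ONE-Glo was added and luciferase measured 30 min later.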
TDP1 cell noCPT – qHTS for Inhibitors of human tyrosyl-DNA phosphodiesterase 1 (TDP1): qHTS in cells in absence of CPT | DT40 Tdp1-/- hTDP1 cells, no CPT, ATP luminescence, 48 h | Potency, µM (titrated, usually from 46.2 µM), for inactives: at the top dose activity change, negative = growth inhibition, hits mostly inhibitors | actives 15% (n = 420,000); note: nearly all actives have a fitted effect of over 55% in size
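Growth of hTDP1-complemented DT40 Tdp1-knockout cells is measured by ATP luminescence after at least 48 hr compound exposure at 37 °C, with DMSO substituting for the 20 nM CPT used in the parallel screen.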
12-LOX inh – ALOX12 (human) lipoxygenase inhibition; actives 1.1% (n = 580,000); Potency, µM (series often up to 108 µM), for inactives: top-dose activity change, negative = inhibition, most hits filed as inhibitors; P18054; AID 1671190; purified 12hLO, xylenol orange hydroperoxide absorbance
Target sequence (P18054 whole entry, looked up): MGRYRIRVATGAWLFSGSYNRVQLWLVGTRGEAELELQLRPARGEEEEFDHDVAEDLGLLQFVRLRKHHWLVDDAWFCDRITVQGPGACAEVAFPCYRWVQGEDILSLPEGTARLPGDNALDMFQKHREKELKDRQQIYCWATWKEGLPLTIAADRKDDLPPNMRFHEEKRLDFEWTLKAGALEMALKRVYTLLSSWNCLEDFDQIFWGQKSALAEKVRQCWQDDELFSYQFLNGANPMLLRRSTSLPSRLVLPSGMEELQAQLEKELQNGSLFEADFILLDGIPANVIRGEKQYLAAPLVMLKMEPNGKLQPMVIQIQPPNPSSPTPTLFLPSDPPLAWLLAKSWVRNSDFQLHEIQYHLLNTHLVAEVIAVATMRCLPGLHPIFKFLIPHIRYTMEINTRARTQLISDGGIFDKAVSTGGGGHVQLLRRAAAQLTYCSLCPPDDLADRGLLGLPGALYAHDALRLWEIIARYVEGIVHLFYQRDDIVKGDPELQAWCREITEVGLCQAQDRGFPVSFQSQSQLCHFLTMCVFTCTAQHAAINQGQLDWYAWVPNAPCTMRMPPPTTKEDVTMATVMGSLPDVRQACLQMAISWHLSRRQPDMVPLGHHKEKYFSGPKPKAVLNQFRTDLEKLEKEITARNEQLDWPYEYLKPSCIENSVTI
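Purified human 12hLO at 150 nM in 25 mM Hepes, 0.01% Triton X-100, pH 7.0, preincubated 15 min at room temperature with compound. Reaction started with 40 uM arachidonic acid, 30 min at room temperature. Hydroperoxide measured by Fe-xylenol orange, 573/405 nm absorbance ratio.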
DT40 TDP1 CPT – DT40-hTDP1 cell growth loss with CPT. AID 686979. actives 12% (n = 420,000). chicken DT40 Tdp1-/-;hTDP1 cells + 20 nM CPT, ATP luminescence, 48 h. Potency, µM (highest dose often 46.2 µM), inactives show top-dose activity change, negative = growth inhibition, most hits filed as inhibitors; note: nearly all actives have a fitted effect of over 55% in size
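Chicken DT40 Tdp1-/- cells stably complemented with human TDP1 were seeded at 400 cells/well in medium containing 20 nM camptothecin, exposed to pin-transferred compounds, and grown at 37 °C for at least 48 hr. Viability was read as ATP luminescence.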
The depositor's hits bear a star; [ ] = another dose, or the depositor's remark. Calls come from the whole dose curve; as a rule, active = well fitted curve in the direction sought with a large enough effect; inconclusive = small, poorly fitted or top-dose-only effect, or another doubt; inactive = no such curve, though single readings can be large; an effect the other way counts as inactive or inconclusive. % is set by controls: 0 for no effect and ±100 for the full control effect; potency is the fitted concentration of half-maximal effect.

Results for COCCN1CCCC(CNCc2cn(C)nc2-c2ccc(Oc3ccccc3)cc2)C1 (configuration not stated) ?
RORgamma inh: inconclusive; VP16 counter: -29%; ELG1 repair inh: -9%; TDP1 cell noCPT: 5.8µM*; 12-LOX inh: -6%; DT40 TDP1 CPT: 18µM*

What do the screens show for `Cc1nn(CC(O)COc2ccc3c(c2)CCC3)c(C)c1Br` (configuration not stated)?
RORgamma inh: -2%; VP16 counter: -29%; ELG1 repair inh: 13%; TDP1 cell noCPT: inconclusive; 12-LOX inh: 5%; DT40 TDP1 CPT: inconclusive

How did Cc1ccc(NC(=O)c2oc3ccccc3c2NC(=O)c2ccccc2C)cc1 do in these assays?
TDP1 cell noCPT: inconclusive; 12-LOX inh: -21%; DT40 TDP1 CPT: inconclusive

What do the screens show for `OC[C@H]1O[C@@H](c2nc(-c3cccc4ccccc34)no2)[C@H](O)[C@@H]1O`?
TDP1 cell noCPT: 15µM*; 12-LOX inh: -6%; DT40 TDP1 CPT: inconclusive

Results for Cc1nc2c(C(=O)NCCc3ccc(Cl)cc3)cnn2c(C)c1Cc1ccc(F)cc1 ?
TDP1 cell noCPT: inconclusive; 12-LOX inh: -37%; DT40 TDP1 CPT: 16µM*

What do the screens show for `CCN(CC)S(=O)(=O)c1cccc2cccnc12`?
RORgamma inh: 1%; VP16 counter: 3%; ELG1 repair inh: -2%; TDP1 cell noCPT: 0%; 12-LOX inh: -4%; DT40 TDP1 CPT: -12%

How did COc1ccc(NC(=S)NCCSc2ccc(C)cc2)c(OC)c1 do in these assays?
TDP1 cell noCPT: inconclusive; 12-LOX inh: 35µM*; DT40 TDP1 CPT: inconclusive

Results for COCCN1C(=O)C(CC(=O)Nc2ccc(C(C)=O)cc2)SC1=Nc1ccccc1 (configuration not stated) ?
RORgamma inh: -2%[10 µM]; VP16 counter: 8%; ELG1 repair inh: 1%; TDP1 cell noCPT: inconclusive; 12-LOX inh: -1%; DT40 TDP1 CPT: 16µM*

Results for COCc1cc(=O)[nH]c(-c2csc(C)n2)n1 ?
RORgamma inh: -15%; VP16 counter: 0%; ELG1 repair inh: -3%; TDP1 cell noCPT: -10%; 12-LOX inh: inactive; DT40 TDP1 CPT: 5%

How did C#Cc1ccc([C@H]2C=C(C(=O)N3CCN(Cc4ccc5c(c4)OCO5)CC3)O[C@@H](OCC)[C@@H]2CCCO)cc1 do in these assays?
RORgamma inh: 6%; VP16 counter: -7%; ELG1 repair inh: 18µM*; TDP1 cell noCPT: inconclusive; 12-LOX inh: 1%; DT40 TDP1 CPT: inconclusive

What do the screens show for `CCOc1ccccc1C(=O)NCC(=O)N1CCN(Cc2ccc3c(c2)OCO3)CC1`?
ELG1 repair inh: inconclusive; TDP1 cell noCPT: inconclusive; DT40 TDP1 CPT: 29µM*

What do the screens show for `Cc1nccn1-c1ccc(CNC(=O)C(c2ccccc2F)N(C)C)cc1` (configuration not stated)?
12-LOX inh: 32%

Results for CN1c2cccnc2CN(C(=O)Nc2cccc(F)c2)CC[C@H]1CO ?
12-LOX inh: 61%[176 µM]

How did O=C(Nc1cccc2[nH]ccc12)C(=O)NC(c1ccccc1)c1ccccc1 do in these assays?
12-LOX inh: 23%

How did Cc1ccc(NC(=S)NC2CCN(Cc3ccccc3)CC2)cc1 do in these assays?
RORgamma inh: 13µM*; VP16 counter: inconclusive; ELG1 repair inh: -11%; TDP1 cell noCPT: inconclusive; 12-LOX inh: -10%; DT40 TDP1 CPT: inconclusive

Results for CC1CCc2sc3ncn4nc(C(=O)NCc5ccco5)nc4c3c2C1 (configuration not stated) ?
RORgamma inh: -23%; VP16 counter: -1%; ELG1 repair inh: -5%; TDP1 cell noCPT: inconclusive; 12-LOX inh: -7%; DT40 TDP1 CPT: inconclusive

Results for COc1ccc(C=NNC(=S)Nc2ccc(F)cc2)cc1OC ?
TDP1 cell noCPT: 2.1µM*; 12-LOX inh: inconclusive; DT40 TDP1 CPT: 3.3µM*

How did CCn1c(-c2cc(-c3cc(C)ccc3C)nc3ccccc23)n[nH]c1=S do in these assays?
RORgamma inh: inconclusive; VP16 counter: -1%; ELG1 repair inh: inconclusive; TDP1 cell noCPT: inconclusive; 12-LOX inh: -19%; DT40 TDP1 CPT: inconclusive

What do the screens show for `CCN=C1S/C(=C\c2ccc(OCC)c(OC)c2)C(=O)N1CC`?
RORgamma inh: inconclusive; VP16 counter: 3%; ELG1 repair inh: inconclusive; TDP1 cell noCPT: 21µM*; 12-LOX inh: -9%; DT40 TDP1 CPT: inconclusive

What do the screens show for `CCCCN(C)CCCNC(=O)c1ccc2nc(N3CCCCC3)sc2c1`?
TDP1 cell noCPT: inconclusive; 12-LOX inh: -25%; DT40 TDP1 CPT: 23µM*

Results for CCOc1ccc(/C=C2\C(=O)c3ccccc3OC2c2ccccc2)cc1 (configuration not stated) ?
RORgamma inh: 3%; VP16 counter: -5%; ELG1 repair inh: 5%; TDP1 cell noCPT: 18µM*; 12-LOX inh: -16%; DT40 TDP1 CPT: inconclusive

How did Cc1cc(NC(=O)c2cnn3c(C(F)F)cc(-c4ccccc4)nc23)no1 do in these assays?
RORgamma inh: -12%[10 µM]; VP16 counter: inconclusive; ELG1 repair inh: 8.2µM*; TDP1 cell noCPT: 9.2µM*; 12-LOX inh: -8%; DT40 TDP1 CPT: 15µM*

What do the screens show for `Cc1onc(-c2ccccc2Cl)c1C(=O)NC(=S)NCc1cccnc1`?
RORgamma inh: 25%; VP16 counter: -16%; ELG1 repair inh: -2%; TDP1 cell noCPT: -6%; 12-LOX inh: 10%; DT40 TDP1 CPT: -14%

Results for COc1ccc(C)cc1NC(=O)Cn1nc2n(c1=O)CCCCC2 ?
12-LOX inh: 57%

What do the screens show for `N#CC1=C(SCC(=O)NC2CC2)NC(=O)C(C#N)C12CCCCC2` (configuration not stated)?
RORgamma inh: -3%; VP16 counter: -4%; ELG1 repair inh: -2%; TDP1 cell noCPT: -13%; 12-LOX inh: -4%; DT40 TDP1 CPT: -1%

What do the screens show for `CC(C)CN1C(=O)c2cccn2CC1C(=O)N1CCN(c2ncccn2)CC1` (configuration not stated)?
12-LOX inh: 27%

How did O=C(CSc1nc(-c2cccs2)cc(C(F)(F)F)n1)Nc1ccccc1Cl do in these assays?
TDP1 cell noCPT: 18µM*; 12-LOX inh: -24%; DT40 TDP1 CPT: inconclusive

How did Cn1cccc1C(=O)N1CCC2(CCCN(c3ncccn3)C2)CC1 do in these assays?
RORgamma inh: -15%; VP16 counter: -15%; TDP1 cell noCPT: 0.65µM*; 12-LOX inh: -15%[57.4 µM]; DT40 TDP1 CPT: inconclusive

What do the screens show for `Cc1ccc(N2C(=O)C(CN3CCOCC3)C2c2ccccc2)cc1` (configuration not stated)?
RORgamma inh: inconclusive; VP16 counter: -5%; ELG1 repair inh: inconclusive; TDP1 cell noCPT: 15µM*; 12-LOX inh: 1%; DT40 TDP1 CPT: inconclusive

Screens deposited in PubChem BioAssay by National Center for Advancing Translational Sciences (NCATS).
